ChEMBL document CHEMBL3988442, “University of Dundee, Small-Polar-MMV Screening Library” (2021)

What follows are molecules tested against AMP-activated protein kinase, AMPK (Homo sapiens) (UniProt P54646+O43741+P54619+Q9UGJ0+Q9Y478+Q13131+Q9UGI9) (assay: AMP-dependent Kinase enzyme assay. An in vitro enzyme assay that detects ADP turnover that is directly proportional to AMPK activity. This uses naive AMPK that is activated during the assay with MK-8722). Conditions: 30 µM.
Assay type: functional
Design: scale not given: direction of the effect not stated beside the values

**Q.** For `CN1CCN(C(=O)C2(NC(N)=O)CCCCC2)Cc2ccccc21`, which Percent Effect is on record?
**A.** 0.804%

**Q.** With `CNc1nc(C(=O)NCC2CCOc3ccccc3C2)cs1` (stereo not drawn) as the molecule, how does the Percent Effect read?
**A.** 1.74%

**Q.** How did the Percent Effect turn out when `COc1cccc(NC(=O)NCC2CCCN(C3CCOCC3)C2)c1` (stereo not drawn) was run?
**A.** 6.25%

**Q.** Which Percent Effect does the source give for `Cn1nc(C(=O)NCc2ccc(OC3CCCCC3)nc2)ccc1=O` here?
**A.** 8.07%

**Q.** `OC[C@@H]1CCCN1Cc1cn(C2CCN(C3CCCC3)CC2)nn1` was tested. Which Percent Effect did it give?
**A.** -1.95%

**Q.** With `Nc1ccc(C(=O)N2CCC(Oc3cccc(C(F)(F)F)c3)CC2)cn1` as the molecule, how does the Percent Effect read?
**A.** 6.7%

**Q.** Which Percent Effect does the source give for `CC(C)COc1cncc(N2CCCC(CC(N)=O)C2)n1` (stereo not drawn) here?
**A.** 10.7%

**Q.** `NC(=O)c1cc2c(nc1CC1CCCCO1)CCC2` (stereo not drawn) was tested. Which Percent Effect did it give?
**A.** -4.87%

**Q.** For `CC(C)n1cnnc1CN(C)C(=O)c1cc(COc2ccccc2)[nH]n1`, which Percent Effect is on record?
**A.** 0%

**Q.** How did the Percent Effect turn out when `C[C@H](O)c1cnn(-c2ccccc2)c1` was run?
**A.** 3.7%

**Q.** With `CCc1nc(N)nc(NCCC(=O)N2CCCC2)c1C` as the molecule, how does the Percent Effect read?
**A.** 4.47%

**Q.** With `Cn1ccc(N2CCCC(NC(=O)c3ccsc3)C2=O)n1` (stereo not drawn) as the molecule, how does the Percent Effect read?
**A.** -4.2%

**Q.** Which Percent Effect does the source give for `O=C(Cc1nc(-c2ccncc2)n[nH]1)N1CCOCC1` here?
**A.** 7.55%

**Q.** Which Percent Effect does the source give for `CCN(CCNC(=O)Nc1nnc(C)s1)C(=O)OC(C)(C)C` here?
**A.** -0.666%

**Q.** Which Percent Effect does the source give for `CC1(C)CC(C(=O)N2CCC3(CCC(=O)N(C4CC4)C3)CC2)CCO1` (stereo not drawn) here?
**A.** -0.458%

**Q.** With `CC(O)CN1CCN(Cc2coc(-c3cccc(Cl)c3)n2)CC1` (stereo not drawn) as the molecule, how does the Percent Effect read?
**A.** -7.56%

**Q.** With `CN(Cc1cscn1)Cc1cc2c(cc1Br)OCO2` as the molecule, how does the Percent Effect read?
**A.** -7.36%

**Q.** How did the Percent Effect turn out when `O=C(Cn1ccnc1)N1CC[C@H](Oc2cccc(F)c2)[C@@H](O)CC1` was run?
**A.** 8.87%
